IL-1B inflam inh = inhibitors of inflammasome signaling (IL-1 beta secretion); activity change, % at 57.5 µM; AID 743279; hit rate 4.7% among 360,000; THP-1 LPS/ATP IL-1B secretion, AlphaLISA, 16 h; hits give low values; in the data active = activity change below about -50%; inconclusive = mostly about -30% to -49%
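THP-1 cells pretreated 1 hr with compounds (up to 57.5 uM final), then stimulated with LPS (250 ng/mL final) plus ATP (1.25 mM final); secreted IL-1B measured by AlphaLISA after 16 hr, decreased signal indicating inhibition.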
DT40 TDP1 CPT = DT40-hTDP1 cell growth loss with CPT; chicken DT40 Tdp1-/-;hTDP1 cells + 20 nM CPT, ATP luminescence, 48 h; Potency, µM (doses to about 46.2 µM), for the others: at the highest dose activity change, negative = growth inhibition, actives largely listed as inhibitors; hit rate 12% among 420,000; also: potency is read from the fitted curve at half-maximal effect; nearly all actives have a fitted effect of over 55% in size
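Cell growth measured by CellTiter-Glo luminescence after a minimum 48 h, 37 C compound exposure with 20 nM CPT in Tdp1-knockout DT40 cells stably expressing hTDP1, seeded 400/well; qHTS titration format.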
HT1080 IDH1KD tx = toxicity to HT-1080 IDH1 knockdown cells (counter line); hit rate 2% among 360,000; Potency, µM (highest dose often 46.1 µM), for the others: at the highest dose activity, negative = toxicity, usual class: cytotoxic; AID 686971; HT-1080 IDH1 knockdown viability, ATP luminescence, 48 h;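 also: potency is read from the fitted curve at half-maximal effect; 0% = DMSO wells and -100% = cell-free medium wells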
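HT-1080-IDH1KD cells (IDH1 knocked down), 750/well in RPMI with 5% FBS, treated with compound 48 h at 37 degrees C. Viability by CellTiter-Glo luminescence, normalised to DMSO and no-cell wells; concentration-response curves classed.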
DT40 TDP1 no CPT = qHTS for Inhibitors of human tyrosyl-DNA phosphodiesterase 1 (TDP1): qHTS in cells in absence of CPT; AID 686978, 2013; hit rate 15% among 420,000; DT40 Tdp1-/- hTDP1 cells, no CPT, ATP luminescence, 48 h; Potency, µM (titrated, usually from 46.2 µM), for inactives: at the top dose activity change, negative = growth inhibition, usual class: inhibitors; also: potency is read from the fitted curve at half-maximal effect; nearly all actives have a fitted effect of over 55% in size
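DT40 Tdp1-/-;hTDP1 cells, no CPT (DMSO vehicle only), 400 cells/well; compounds pin-transferred; ≥48 hr, 37 °C; CellTiter-Glo 30 min RT dark, luminescence read.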
HT1080NT lethal = kills 2HG-producing HT-1080-NT fibrosarcoma cells. Potency, µM (highest dose often 46.1 µM), for the others: at the top dose activity, negative = less viability, most hits filed as cytotoxic. HT-1080-NT fibrosarcoma viability, CellTiter-Glo ATP luminescence, 48 h. AID 686970. hit rate 1.6% among 360,000;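 also: NT is the 2HG producing partner of a matched IDH1 knockdown line; potency is read from the fitted curve at half-maximal effect; 0% = DMSO-treated cells and -100% = media-only wells without cells; nearly all actives have a fitted effect of over 55% in size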
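HT-1080-NT; 750 cells/well; 5% FBS RPMI; 48 h compound, 37 degrees C; CellTiter-Glo luminescence; curve fitting and curve-class assignment.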
Numbers without * were called inactive; ? = inconclusive; / = no result given; [ ] = remark or other dose. An excerpt weighted towards active compounds, which were near 19% of everything screened. Unless noted, calls follow the shape of the dose curve; as a rule, active = well fitted curve in the direction sought with a large enough effect; inconclusive = small, poorly fitted or top-dose-only effect, or another doubt; inactive = no such curve, though single readings can be large; an effect the other way counts as inactive or inconclusive. Unless noted, % is scaled to controls: 0 for no effect and ±100 for the full control effect.

SMILES | IL-1B inflam inh | DT40 TDP1 CPT | HT1080 IDH1KD tx | DT40 TDP1 no CPT | HT1080NT lethal
CCOc1ccc(/C=C/c2[nH]c(=O)[nH]c(=O)c2[N+](=O)[O-])cc1 | 16 | -9% | 10% | -1% | 21%
C=CCNc1nnc(SC2CC(=O)N(c3ccc(OCCC)cc3)C2=O)s1 (configuration not stated) | 9 | 1.8µM* | ? | 4.1µM* | ?
O=C(Nc1ccccc1F)C(Cc1ccccc1)n1cccc1 (configuration not stated) | / | ? | / | 15µM* | /
O=C1Nc2ccccc2N(C(=O)c2ccc3ccccc3c2)C1c1nc2ccccc2[nH]1 (configuration not stated) | -2 | 10µM* | ? | 21µM* | ?
O=C(c1csnn1)N1CCC2(CCCN(C(c3ccccc3)c3ccccc3)C2)CC1 | / | 18µM* | / | ? | /
COC(=O)[C@]12CCCCC=C1N(Cc1cccc3ccccc13)C(=O)[C@H](CC(=O)NCCCCc1ccccc1)C2 | -64* | ? | -29% | 16µM* | ?
CC1(C)Oc2ccc3ccc(=O)oc3c2/C(=C/Nc2ccccn2)C1=O | -15 | ? | 14% | ? | 15%
Cc1ccc(S(=O)(=O)NC(=O)N[C@@H](C)Cc2ccccc2)cc1 | / | 20% | / | 8% | /
c1ccc(-c2nc(NCc3cccnc3)c3oc4ccccc4c3n2)cc1 | -24 | ? | ? | ? | ?
CC12CCC(=O)N1C(C(=O)NCCN1C(=O)S/C(=C\c3ccccc3Cl)C1=O)CS2 (configuration not stated) | -12 | -25% | -2% | ? | -1%
COCCOC(=O)c1c(C)oc2ccc(NS(=O)(=O)c3cccs3)cc12 | 0 | 7% | -1% | -4% | 0%
CCOC(=O)N1CCN(CC(O)COc2ccccc2C(C)C)CC1 (configuration not stated) | -10 | ? | -3% | ? | -1%
O=C(c1cccc(S(=O)(=O)N2CCN(c3ccccc3)CC2)c1)N1CCCC(C(F)(F)F)C1 (configuration not stated) | -3 | 7.3µM* | -11% | 5.2µM* | ?
N#Cc1nc(COc2ccc(Br)cc2)oc1N1CCCCCC1 | -21 | 15µM* | -10% | 16µM* | -22%
C=CC[C@H]1CC(Cc2ccccc2)=C[C@H](CC=C)N1 | -75* | 16µM* | -2% | 18µM* | -4%
O=C(Cc1ccc([N+](=O)[O-])cc1)Nc1ccc(O)cc1C(=O)O | 1 | -16% | 1% | -25% | 24%
CCC1CCCCN1CCCNC(=O)c1ccc2c(c1)N(Cc1ccc(Cl)cc1)C(=O)c1ccccc1S2(=O)=O (configuration not stated) | / | 23µM* | / | 23µM* | /
Cc1ccc2c(C(=O)CNc3nncs3)c(C)[nH]c2c1 | ? | -5% | 8% | -8% | 14%
Cc1ccc(OCC(=O)N(Cc2ccc(C)o2)C2CCS(=O)(=O)C2)cc1 (configuration not stated) | 8 | -15% | 10% | 2% | 9%
CC(C)OC(=O)CCCCCN1C(=O)CSC1=S | -56* | -4% | 14% | -9% | 8%
Cc1ccc(C)c(-n2nnc(C(=O)Nc3ccc(Br)cc3)c2C)c1 | / | 10µM* | / | 5.2µM* | /
CC(=O)N1c2ccc(S(=O)(=O)N3CCC(C(=O)Nc4cccc(Cl)c4)CC3)cc2CC1C (configuration not stated) | 15 | 2.1µM* | ? | 2.1µM* | -2%
COc1ccc(NC(=O)C2(C)CCN2Cc2ccc(OC)c3ccccc23)cc1OC (configuration not stated) | -26 | ? | 23µM* | 23µM* | ?
CCO[C@@H]1OC(C(=O)N2CCN(Cc3ccc4c(c3)OCO4)CC2)=C[C@H](C2CC2)[C@H]1CCCO | -4 | ? | 4% | ? | -2%
O=[N+]([O-])c1ccc(Cl)cc1Sc1cccc2cccnc12 | 19 | -11% | -7% | ? | -12%

Screens from PubChem BioAssay.
